Inconclusive results are not listed. Where a call stands in place of a potency, no number is given. Calls of active or inactive are those of the source. The call rests on the fitted dose curve; in most records, active means well fitted curve in the direction sought with a large enough effect in the repeat runs; inconclusive means weak or mixed curves; inactive means no such curve, though single readings can be large; an effect the other way counts as inactive or inconclusive.
Target: Luciferin 4-monooxygenase (Photinus pyralis) (UniProt P08659)
Sequence (P08659 whole entry, looked up): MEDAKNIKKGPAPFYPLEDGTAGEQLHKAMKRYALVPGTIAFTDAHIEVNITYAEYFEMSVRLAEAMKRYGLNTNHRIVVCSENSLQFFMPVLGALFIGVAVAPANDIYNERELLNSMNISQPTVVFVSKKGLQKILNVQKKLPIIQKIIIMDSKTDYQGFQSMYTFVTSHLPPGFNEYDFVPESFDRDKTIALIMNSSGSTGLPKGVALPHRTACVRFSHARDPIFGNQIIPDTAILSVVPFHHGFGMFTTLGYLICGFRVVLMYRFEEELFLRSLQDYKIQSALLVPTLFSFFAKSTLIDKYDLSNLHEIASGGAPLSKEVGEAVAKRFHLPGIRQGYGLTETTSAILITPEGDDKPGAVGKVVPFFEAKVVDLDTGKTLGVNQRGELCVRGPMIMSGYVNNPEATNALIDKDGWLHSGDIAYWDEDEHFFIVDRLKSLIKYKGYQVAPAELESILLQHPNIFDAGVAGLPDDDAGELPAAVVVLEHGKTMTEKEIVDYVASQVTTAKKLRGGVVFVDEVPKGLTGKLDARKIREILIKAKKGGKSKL
Assay: qHTS assay to identify small molecule inhibitors of firefly luciferase (AID 1224835); further: nearly all actives have a fitted effect of over 25% in size; further: potency means the concentration at half of the fitted maximal effect
Conditions: purified P. pyralis luciferase, luminescence inhibition; series mostly up to 115 µM
Summary of the method: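 Biochemical qHTS: compounds run as interplate titrations against purified firefly enzyme, with D-luciferin and ATP each at its KM concentration. Light output recorded by CCD imaging.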
For `CCOC(=N)CC(=O)OCC`, the Potency was “inactive”. With `CCOC(=O)C(C)Oc1ccc(Oc2nc3ccc(Cl)cc3o2)cc1` (centres undefined) the Potency was 39.9 µM (active). In the case of `CC(C)(CCl)c1ccccc1`, the Potency is reported as “inactive”. For `N#C/C(=C1\SCC(c2ccccc2Cl)S1)n1ccnc1` (centres undefined), the Potency was “inactive”. In the case of `CC(C)c1nnc2ccc(-c3ocnc3-c3cc(F)ccc3F)cn12`, the Potency is reported as “inactive”. In the case of `Cc1nccn1-c1ccc(Sc2cccc(C3(C(N)=O)CCOCC3)c2)cc1`, the Potency is reported as “inactive”. For `Cc1cc(O)c2c(O)c3c(O)cccc3cc2c1`, the Potency was “inactive”. With `CC(=O)Oc1ccc2c(c1)CC[C@@H]1[C@@H]2CC[C@]2(C)[C@@H](O)CC[C@@H]12` the Potency was 24.5 µM (active). In the case of `CO/N=C1\CN(c2nc3c(cc2F)c(=O)c(C(=O)O)cn3C2CC2)CC1CN` (centres undefined), the Potency is reported as “inactive”. With `N#C/C(=C1/SC[C@@H](c2ccc(Cl)cc2Cl)S1)n1ccnc1` the Potency was “inactive”. With `C=CC(=O)NCOCC(C)C` the Potency was “inactive”. For `O=C(O)Cc1ccc(-c2ccccc2)cc1`, the Potency was “inactive”. With `NCC1CCCC(CN)C1` (centres undefined) the Potency was “inactive”. With `C=C(C)C(=O)OCCOC(=O)CC(C)=O` the Potency was “inactive”. With `O=C(c1ccc(O)cc1)c1ccc(Cl)cc1` the Potency was 64.7 µM (active). In the case of `O=C(O)c1ccccc1NCCc1ccccc1`, the Potency is reported as 27.5 µM (active). In the case of `COCCOC(=O)C1=C(C)NC(C)=C(C(=O)OC/C=C/c2ccccc2)C1c1cccc([N+](=O)[O-])c1` (centres undefined), the Potency is reported as “inactive”. In the case of `CCCCC(CC)C(=O)OCCOCCOCCOCCOC(=O)C(CC)CCCC` (centres undefined), the Potency is reported as “inactive”. With `C1COCO1` the Potency was “inactive”. For `Cc1ccc(Nc2nccc(N(C)c3ccc4c(C)n(C)nc4c3)n2)cc1S(N)(=O)=O`, the Potency was 30.9 µM (active). With `CC(C)=CC=O` the Potency was “inactive”. In the case of `CCCCCCCCCCCC[N+](C)(C)CCCS(=O)(=O)[O-]`, the Potency is reported as “inactive”. With `CO[C@@]12[C@H](COC(N)=O)C3=C(C(=O)C(C)=C(N)C3=O)N1C[C@@H]1N[C@@H]12` the Potency was “inactive”. With `ON(Cc1ccccc1)Cc1ccccc1` the Potency was “inactive”. In the case of `CNC(=O)N(c1ccccc1)c1ccccc1`, the Potency is reported as “inactive”. With `O=C(OCCOCCO)c1ccccc1Nc1cccc(C(F)(F)F)c1` the Potency was “inactive”. In the case of `CCC(Cc1ccccc1)(C(=O)c1ccc(N2CCOCC2)cc1)N(C)C` (centres undefined), the Potency is reported as “inactive”. In the case of `CCCCCCOC(=O)C(C)C`, the Potency is reported as “inactive”. For `CC(=O)OCC(=O)[C@H]1CC[C@H]2[C@@H]3CCC4=CC(=O)CC[C@]4(C)[C@H]3CC[C@]12C`, the Potency was “inactive”. With `NC(=O)N(O)[C@@H]1C=C[C@H](Oc2cccc(Oc3ccc(F)cc3)c2)C1` the Potency was 31.7 µM (active).

Test system: not listed separately
Assay: qHTS assay to identify small molecule agonists of the constitutive androstane receptor (CAR) signaling pathway - cell viability counter screen (AID 1224836); further: nearly all actives have a fitted effect of over 45% in size
Conditions: HepG2-CYP2B6-hCAR viability, CellTiter-Fluor, 23 h, PK11195 added to every well; series mostly up to 92.4 µM
Summary of the method: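 Counter screen multiplexed with the CAR reporter readout: HepG2 cells co-transfected with hCAR and the CYP2B6-2.2kb construct receive a 15-concentration compound series and 0.75 uM PK11195 (final), then CellTiter-Fluor fluorescence is read after 23 h.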
In the case of `Nc1ccc(Cl)cc1[N+](=O)[O-]`, the Potency is reported as “inactive”. With `CC(C)(CCl)c1ccccc1` the Potency was “inactive”. In the case of `N#C/C(=C1\SCC(c2ccccc2Cl)S1)n1ccnc1` (centres undefined), the Potency is reported as “inactive”. For `CCCOc1ccc(S(=O)(=O)N2CCN(CC)CC2)cc1-c1nc2c(CC)n(Cc3ccccn3)nc2c(=O)[nH]1`, the Potency was “inactive”. For `CCCCN(CCCC)C(=S)SSC(=S)N(CCCC)CCCC`, the Potency was “inactive”. With `Nc1ccc(S(=O)(=O)O)cc1` the Potency was “inactive”. For `CC(C)c1nnc2ccc(-c3ocnc3-c3cc(F)ccc3F)cn12`, the Potency was “inactive”. For `CC(=O)Oc1ccc2c(c1)CC[C@@H]1[C@@H]2CC[C@]2(C)[C@@H](O)CC[C@@H]12`, the Potency was “inactive”. For `CO/N=C1\CN(c2nc3c(cc2F)c(=O)c(C(=O)O)cn3C2CC2)CC1CN` (centres undefined), the Potency was “inactive”. With `N#C/C(=C1/SC[C@@H](c2ccc(Cl)cc2Cl)S1)n1ccnc1` the Potency was “inactive”. With `C=CC(=O)NCOCC(C)C` the Potency was “inactive”. For `O=C(O)Cc1ccc(-c2ccccc2)cc1`, the Potency was “inactive”. With `NCC1CCCC(CN)C1` (centres undefined) the Potency was “inactive”. In the case of `C=C(C)C(=O)OCCOC(=O)CC(C)=O`, the Potency is reported as “inactive”. In the case of `O=C(O)c1ccccc1NCCc1ccccc1`, the Potency is reported as “inactive”. For `COCCOC(=O)C1=C(C)NC(C)=C(C(=O)OC/C=C/c2ccccc2)C1c1cccc([N+](=O)[O-])c1` (centres undefined), the Potency was “inactive”. In the case of `CCCCC(CC)C(=O)OCCOCCOCCOCCOC(=O)C(CC)CCCC` (centres undefined), the Potency is reported as “inactive”. With `CCOC(=O)c1ccccc1OC` the Potency was “inactive”. In the case of `CCCCCCCCCCOS(=O)(=O)O`, the Potency is reported as “inactive”. With `C1COCO1` the Potency was “inactive”. With `Cc1ccc(/C=N/n2c(-c3ccccc3)csc2=S)cc1` the Potency was “inactive”. For `Cc1ccc(Nc2nccc(N(C)c3ccc4c(C)n(C)nc4c3)n2)cc1S(N)(=O)=O`, the Potency was “inactive”. For `CC(C)=CC=O`, the Potency was “inactive”. With `CCOC(=O)[C@@H](C)Oc1ccc(Oc2nc3ccc(Cl)cc3o2)cc1` the Potency was “inactive”. With `CCCCCCCCCCCC[N+](C)(C)CCCS(=O)(=O)[O-]` the Potency was “inactive”. For `ON(Cc1ccccc1)Cc1ccccc1`, the Potency was “inactive”. For `CC(C)CCCCCOC(=O)CCCCC(=O)OCCCCCC(C)C`, the Potency was “inactive”. With `CNC(=O)N(c1ccccc1)c1ccccc1` the Potency was “inactive”. With `O=C(OCCOCCO)c1ccccc1Nc1cccc(C(F)(F)F)c1` the Potency was “inactive”. With `CCCCCCOC(=O)C(C)C` the Potency was “inactive”. For `CC(=O)OCC(=O)[C@H]1CC[C@H]2[C@@H]3CCC4=CC(=O)CC[C@]4(C)[C@H]3CC[C@]12C`, the Potency was “inactive”.

Test system: not listed separately
Assay: qHTS assay to identify small molecule antagonists of the constitutive androstane receptor (CAR) signaling pathway - cell viability counter screen (AID 1224837); further: nearly all actives have a fitted effect of over 45% in size; further: potency means the concentration at half of the fitted maximal effect
Conditions: HepG2-CYP2B6-hCAR viability, CellTiter-Fluor, 23 h, co-treated with 50 nM CITCO; series mostly up to 92.4 µM
Summary of the method: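 Counter screen run in HepG2-CYP2B6-hCAR cells: 4 hr settle, compound titration (15 concentrations) with 50 nM CITCO, 23 hr at 37 C/5% CO2, CellTiter-Fluor fluorescence.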
With `CCOC(=N)CC(=O)OCC` the Potency was “inactive”. For `CCOC(=O)C(C)Oc1ccc(Oc2nc3ccc(Cl)cc3o2)cc1` (centres undefined), the Potency was “inactive”. With `Nc1ccc(Cl)cc1[N+](=O)[O-]` the Potency was “inactive”. In the case of `CC(C)(CCl)c1ccccc1`, the Potency is reported as “inactive”. With `N#C/C(=C1\SCC(c2ccccc2Cl)S1)n1ccnc1` (centres undefined) the Potency was “inactive”. For `CCCOc1ccc(S(=O)(=O)N2CCN(CC)CC2)cc1-c1nc2c(CC)n(Cc3ccccn3)nc2c(=O)[nH]1`, the Potency was “inactive”. For `CCCCN(CCCC)C(=S)SSC(=S)N(CCCC)CCCC`, the Potency was “inactive”. In the case of `Nc1ccc(S(=O)(=O)O)cc1`, the Potency is reported as “inactive”. In the case of `CC(C)c1nnc2ccc(-c3ocnc3-c3cc(F)ccc3F)cn12`, the Potency is reported as “inactive”. With `Cc1cc(O)c2c(O)c3c(O)cccc3cc2c1` the Potency was “inactive”. With `CC(=O)Oc1ccc2c(c1)CC[C@@H]1[C@@H]2CC[C@]2(C)[C@@H](O)CC[C@@H]12` the Potency was “inactive”. In the case of `CO/N=C1\CN(c2nc3c(cc2F)c(=O)c(C(=O)O)cn3C2CC2)CC1CN` (centres undefined), the Potency is reported as “inactive”. In the case of `N#C/C(=C1/SC[C@@H](c2ccc(Cl)cc2Cl)S1)n1ccnc1`, the Potency is reported as “inactive”. For `C=CC(=O)NCOCC(C)C`, the Potency was “inactive”. With `O=C(O)Cc1ccc(-c2ccccc2)cc1` the Potency was “inactive”. In the case of `NCC1CCCC(CN)C1` (centres undefined), the Potency is reported as “inactive”. In the case of `C=C(C)C(=O)OCCOC(=O)CC(C)=O`, the Potency is reported as “inactive”. In the case of `O=C(c1ccc(O)cc1)c1ccc(Cl)cc1`, the Potency is reported as “inactive”. In the case of `O=C(O)c1ccccc1NCCc1ccccc1`, the Potency is reported as “inactive”. For `CCCCC(CC)C(=O)OCCOCCOCCOCCOC(=O)C(CC)CCCC` (centres undefined), the Potency was “inactive”. For `CCOC(=O)c1ccccc1OC`, the Potency was “inactive”. With `CCCCCCCCCCOS(=O)(=O)O` the Potency was “inactive”. In the case of `C1COCO1`, the Potency is reported as “inactive”. In the case of `Cc1ccc(/C=N/n2c(-c3ccccc3)csc2=S)cc1`, the Potency is reported as “inactive”. In the case of `Cc1ccc(Nc2nccc(N(C)c3ccc4c(C)n(C)nc4c3)n2)cc1S(N)(=O)=O`, the Potency is reported as “inactive”. In the case of `CC(C)=CC=O`, the Potency is reported as “inactive”. With `CCOC(=O)[C@@H](C)Oc1ccc(Oc2nc3ccc(Cl)cc3o2)cc1` the Potency was “inactive”. For `CCCCCCCCCCCC[N+](C)(C)CCCS(=O)(=O)[O-]`, the Potency was “inactive”. For `CO[C@@]12[C@H](COC(N)=O)C3=C(C(=O)C(C)=C(N)C3=O)N1C[C@@H]1N[C@@H]12`, the Potency was 9.44 µM (active). For `ON(Cc1ccccc1)Cc1ccccc1`, the Potency was “inactive”. For `O=C(NCCCN1CCOCC1)c1ccc(Cl)cc1`, the Potency was “inactive”. In the case of `CC(C)CCCCCOC(=O)CCCCC(=O)OCCCCCC(C)C`, the Potency is reported as “inactive”. For `CNC(=O)N(c1ccccc1)c1ccccc1`, the Potency was “inactive”. In the case of `O=C(OCCOCCO)c1ccccc1Nc1cccc(C(F)(F)F)c1`, the Potency is reported as “inactive”. With `CCC(Cc1ccccc1)(C(=O)c1ccc(N2CCOCC2)cc1)N(C)C` (centres undefined) the Potency was “inactive”. In the case of `CCCCCCOC(=O)C(C)C`, the Potency is reported as “inactive”. In the case of `CC(=O)OCC(=O)[C@H]1CC[C@H]2[C@@H]3CCC4=CC(=O)CC[C@]4(C)[C@H]3CC[C@]12C`, the Potency is reported as “inactive”. For `NC(=O)N(O)[C@@H]1C=C[C@H](Oc2cccc(Oc3ccc(F)cc3)c2)C1`, the Potency was “inactive”.
